# gsp ag = agonists of gsp mutant (McCune-Albright syndrome). 340,000 tested, 0.13% active. AID 624287. Potency, µM (highest dose often 76.9 µM), without a hit: at the highest dose activation (cAMP increase), hits mostly activators. gsp mutant cells, cAMP HTRF, 30 min; active means well fitted activation curve with a large enough effect; inconclusive means small, poorly fitted or top-dose-only effect, or another doubt; inactive means no such curve, though single readings can be large or run the other way; cell line not stated here;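 further: phosphodiesterase inhibitor Ro 20-1724 added with compounds to block cAMP breakdown; potency means the concentration at half of the fitted maximal effect; nearly all actives have a fitted effect of over 60% in size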
#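 Cells stably selected in G418 were plated at 2000/well, grown 16-24 hr, then given compounds in DMSO with the PDE inhibitor […] (300 uM solution added) for 30 min at 37C; cAMP was read by HTRF.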
# RXFP1 ag = agonists of human relaxin receptor RXFP1; Q9HBX9; Potency, µM (doses to about 57.5 µM), for the others: top-dose activation, hits mostly activators; 370,000 tested, 0.3% active; HEK293T-RXFP1 cAMP TR-FRET, 30 min; response scale: percent of porcine relaxin response, buffer zero; AID 2676; active means well fitted activation curve with a large enough effect; inconclusive means small, poorly fitted or top-dose-only effect; further: potency means the concentration at half of the fitted maximal effect; on the % scale 0 is the no-effect control and ±100 the full control effect; nearly all actives have a fitted effect of over 60% in size
# Target sequence (Q9HBX9 whole entry, looked up): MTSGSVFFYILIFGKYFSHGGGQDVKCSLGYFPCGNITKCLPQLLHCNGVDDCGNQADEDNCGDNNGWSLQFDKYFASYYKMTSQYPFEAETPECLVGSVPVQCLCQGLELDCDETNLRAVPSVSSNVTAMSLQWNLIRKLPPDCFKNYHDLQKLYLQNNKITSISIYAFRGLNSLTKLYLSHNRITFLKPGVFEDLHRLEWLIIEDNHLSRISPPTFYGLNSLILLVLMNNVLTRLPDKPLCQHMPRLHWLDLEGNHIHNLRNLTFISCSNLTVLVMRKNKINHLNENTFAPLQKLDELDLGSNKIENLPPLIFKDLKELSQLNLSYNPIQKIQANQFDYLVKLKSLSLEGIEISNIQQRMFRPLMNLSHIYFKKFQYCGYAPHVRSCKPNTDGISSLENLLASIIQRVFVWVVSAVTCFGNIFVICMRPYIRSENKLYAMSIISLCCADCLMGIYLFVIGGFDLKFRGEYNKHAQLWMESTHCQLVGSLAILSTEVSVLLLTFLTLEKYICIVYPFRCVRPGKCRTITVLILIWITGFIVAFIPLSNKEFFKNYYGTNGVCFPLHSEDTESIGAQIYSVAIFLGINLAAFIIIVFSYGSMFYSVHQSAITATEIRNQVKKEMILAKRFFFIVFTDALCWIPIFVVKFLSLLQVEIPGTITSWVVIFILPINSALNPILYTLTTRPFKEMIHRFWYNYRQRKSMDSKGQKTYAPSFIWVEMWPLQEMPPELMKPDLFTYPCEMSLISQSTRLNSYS
#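 HEK293 cells stably expressing RXFP1, treated 30 min at 37C with compounds plus PDE4 inhibitor Ro 20174; cAMP measured by HTRF TR-FRET. Normalized to buffer and 29 nM porcine relaxin; EC50 by Hill fit.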
# gsp antag = antagonists of gsp mutant (McCune-Albright syndrome). gsp-mutant cells, cAMP HTRF, 30 min. Potency, µM (titrated, usually from 76.9 µM), for inactives: top-dose activity change, negative = inhibition, actives largely listed as inhibitors. 340,000 tested, 0.4% active. AID 624288; calls by dose curve; cell line not stated here;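 further: intracellular cAMP measured with PDE inhibitor Ro 20-1724 present during compound exposure; potency means the concentration at half of the fitted maximal effect; on the % scale 0 is the no-effect control and ±100 the full control effect; nearly all actives have a fitted effect of over 65% in size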
#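 Cells in G418 medium, seeded 16-24 h, 37C; buffer exchange to DPBS + 1 mM CaCl2, 0.5 mM MgCl2, 0.05% BSA; cpds in DMSO + […] (300 uM stock), 30 min 37C; HTRF cAMP detection.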
# pAkt inh = inhibitors of Akt phosphorylation | AID 651550 | 360,000 tested, 0.32% active | Neuro2A IGF-stimulated pAkt S473 HTRF, 20 min; stronger effect = lower value | activity change, % for hits at 50 µM; in the data active means activity change below about -80%; inconclusive means mostly about -51% to -80%; further: on the % scale 0 is the no-effect control and ±100 the full control effect
#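 Neuro2A cells in DMEM with 0.5% FBS, overnight at 37 deg C, given compound at single 50 µM final, then IGF (6 nM final) for 20 min at 37 deg C. Lysed; phospho-Akt Ser473 by HTRF after 24 h, 665/615 ratio.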
# RXFP1 antag = RXFP1 (human) relaxin receptor antagonism; HEK293-RXFP1, relaxin-stimulated cAMP HTRF, 30 min; stronger effect = lower value; 350,000 tested, 0.59% active; AID 1259400; Q9HBX9; activity change, negative = inhibition, % at 57.5 µM;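 active means activity change of -60% or lower, but not beyond a set lower limit; inconclusive means change between -60% and -40%, or beyond the set limit; inactive means change above -40%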; further: on the % scale 0 is the no-effect control and ±100 the full control effect
# * marks the source's active call; other numbers are inactive results; i = inactive; ? = inconclusive; . = no result shown; [ ] = another dose, or the depositor's remark. This is a sample that favours compounds with a hit; in the whole collection about 1.2% have one here.
SMILES,gsp ag,RXFP1 ag,gsp antag,pAkt inh,RXFP1 antag
Cc1cccc(N2CCN(c3ncnc4c3nc3n4CCCCC3)CC2C)c1 (centres undefined),.,4%,.,.,-70*
CC/C(=N\n1nnnc1Nc1ccccc1)c1ccccc1,-41%,2%,2%,-113%*,14
Cc1cc(C)c(C(=O)N2CCCC(N3CCN(c4cccc(C(F)(F)F)c4)CC3)C2)o1 (centres undefined),?,1%,50µM*,i,-20
CN1Cc2cc(C(=O)N3CCC(C4CCNCC4)CC3)ccc2N[C@@H](CC(=O)O)C1=O,.,.,.,.,-13
CC1(C)CC(NC(=O)COc2ccc3ccccc3c2)CC(C)(C)N1,-4%,1%,3%,-115%*,-2
O=C(NCCOC(=O)c1ccc(S(=O)(=O)N2CCOCC2)cc1)c1cccnc1,28µM*,23%,5%,i,9
Cc1cc(NC(=O)CSc2nnc(-c3ccc4c(c3)OCCO4)o2)no1,?,6%,-6%,-81%*,-4
CCOC(=O)C[n+]1c(C)ccc2c1CCC2,25%,0%,12%,-109%*,-13
CCc1ccccc1N(C(=O)c1snc(C(N)=O)c1N)C(C(=O)NCC1CCCO1)c1ccc(N(C)C)cc1 (centres undefined),-16%[15.4 µM],?,.,i,-24
CC(C)(C)c1ccc(C(=O)NCC(c2cccnc2)N2CCc3ccccc3C2)cc1 (centres undefined),.,-2%,.,.,-77*
COc1ccccc1S(=O)(=O)Cc1ccc(C(=O)N2CCN(c3ccccc3)CC2)o1,0%,-3%,?,-124%*,-16
CCOC(=O)C1=C(C)NC(C)=C(C(=O)OCCNC(=O)c2cccnc2)C1c1cccc([N+](=O)[O-])c1 (centres undefined),-18%,-1%,-17%,i,.
Cc1ccc(C2=NC3(CCCC3)NC2=S)cc1,30%[15.4 µM],0%,-5%,i,-22
CSc1ncc(Cl)c(C(=O)Nc2ccc(S(=O)(=O)N3CCC(C)CC3)cc2)n1,.,5%,.,.,.
O=c1[nH]c(=O)n(Cc2ccccc2)c2nc(-c3ccco3)cc(C(F)(F)F)c12,-13%,4%,1%,-110%*,-24
CN(Cc1ccccc1)C(=O)c1ccccc1C(=O)O,?,0%,1%,i,17
Cc1ccc(C(=O)c2coc3cc([N+](=O)[O-])c(O)c([N+](=O)[O-])c23)cc1,-68%,-2%,35µM*,i,-6
Cc1cc2oc(C(=O)N(Cc3ccco3)Cc3ccccc3Cl)c(C)c2cc1C,.,0%,.,.,.
O=C(CN1C(=O)c2ccccc2S1(=O)=O)NCc1c(F)cccc1F,2%[15.4 µM],1%,2%,i,-15
Cc1noc(/C=C/N(C)C)c1S(=O)(=O)N1CCC(C(=O)Nc2ccc(Cl)cc2)CC1,-35%,-1%,-20%,i,-1
Cc1nc(SC(C)C(=O)Nc2ccccc2Cl)cc(-c2ccccc2)n1 (centres undefined),.,-2%,.,.,-72*
NCCNC(=O)c1ccc(Cl)cn1,.,.,.,.,6
Cn1c(=O)c2[nH]c(CCc3ccncc3)nc2n(C)c1=O,?,.,13%,i,5
COc1ccc(N2CC(NS(=O)(=O)c3cccs3)CC2=O)cc1 (centres undefined),9%[15.4 µM],2%,-2%,i,-2
COc1ccccc1NC(=O)c1ccc(-c2nn(C)c(=O)c3ccccc23)cc1,1%[15.4 µM],0%,40µM*,i,-34
SMILES,gsp ag,RXFP1 ag,gsp antag,pAkt inh,RXFP1 antag
CCOCCCNc1ncnc2c1[nH]c1ccccc12,28%,1%,-22%,.,-6
COc1ccc(CC(=O)Nc2ccc(-c3nnc(-c4ccccc4)o3)cc2)cc1OC,21%,?,5%,-118%*,-16
Cc1ccc(NC(=O)/C=C/c2ccc(S(=O)(=O)N3CCOCC3)cc2)cc1S(=O)(=O)N(C)C,13%[15.4 µM],.,35µM*,i,-25
CSc1nnc2c3ccccc3n(CCc3ccccc3)c2n1,?,1%,?,i,7
O=C1NC(=S)SC1=Cc1ccc(F)cc1,-2%,.,-8%,i,-27
CNC(=O)c1ccccc1Sc1ccc2c(/C=C/c3ccccn3)n[nH]c2c1,.,.,.,.,28
COc1ccc(CCNc2oc(COc3ccc(Br)cc3)nc2C#N)cc1OC,-25%,2%,40µM*,i,-62*
C/C(N)=C(/C#N)C(=O)CSc1nn(-c2ccc(Cl)cc2)c(=S)s1,-9%,10%,50µM*,i,-5
CC(=O)c1cc2c(cc1NC(=O)c1cnn(-c3ccc(C)cc3)c1-n1cccc1)OCO2,.,-1%,.,.,10
CCN(CC)CC(=O)OCC(=O)[C@@]1(O)CC[C@H]2[C@@H]3CCC4=CC(=O)CC[C@]4(C)[C@H]3[C@@H](O)C[C@@]21C,.,.,.,.,-18
COc1ccc(CCC(=O)NCCc2csc(-c3cccc(C)c3)n2)cc1,.,1%,.,.,-73*
CC(NC(=O)CN(c1cccc(C(F)(F)F)c1)S(=O)(=O)c1ccc(Cl)c([N+](=O)[O-])c1)c1ccccc1 (centres undefined),-11%[15.4 µM],-1%,?,i,-82*
COCC(C)NC(=O)c1cccc(Cl)c1 (centres undefined),2%,2%,12%,-114%*,4
Cc1nc(N)sc1-c1csc(Nc2ccccn2)n1,11%,1%,-2%,-110%*,-5
O=C(NCCc1csc(-c2cccc(F)c2)n1)c1ccc(Br)o1,.,-2%,.,.,-78*
Cc1nn(CCCC(=O)NCc2ccccc2)c(=O)c2nccn12,?,28µM*,9%,i,20
COc1ccc(S(=O)(=O)Nc2ccccc2C(=O)Nc2nc(-c3ccc(F)cc3)cs2)cc1OC,-6%[15.4 µM],4%,35µM*,i,-28
O=C(NC(Cc1c[nH]c2ccccc12)C(=O)Nc1ccc(OC(F)(F)F)cc1)c1cccs1 (centres undefined),0%[15.4 µM],0%,4%,i,-71*
CCCOC(=O)NC(CC)COC(=O)Nc1cccc(C)c1C (centres undefined),-7%,0%,-3%,-116%*,-14
Cc1cc([N+](=O)[O-])ccc1NC(c1nnc(-c2ccccc2)o1)c1ccccc1F (centres undefined),.,-1%,.,.,.
CC(C)Cn1c(N)c(C(=O)COC(=O)c2cc(F)cc(F)c2)c(=O)n(C)c1=O,-12%,0%,?,i,-15
O=[N+]([O-])c1ccc(Sc2cccc[n+]2[O-])c2nonc12,11%[15.4 µM],4%,35µM*,i,?
CCOC(=O)C1=C(c2ccccc2)OC(N)=C(C#N)C1C1CCCCC1 (centres undefined),-50%,0%,-1%[15.4 µM],i,-22
COc1ccccc1N1CCN(CC(O)COc2cc(OC)c(OC)c(OC)c2)CC1 (centres undefined),.,.,.,.,8
CC(C)n1nc(-c2cc3cc(O)ccc3[nH]2)c2c(N)ncnc21,.,.,.,.,-38
O=C(O)CCSSCCC(=O)O,.,0%,-3%,i,.
CCN(CC(=O)Nc1ccccc1C(F)(F)F)C(=O)CN1C(=O)NC2(CCCC2)C1=O,-15%[15.4 µM],1%,6%,i,-60*
